Test results reported in PubChem BioAssay (NCATS).
“And” between values parts separate entries of the source, which are not always exact repeats. Equal values may be shown once. Results filed as inconclusive are left out. The source made the active and inactive calls. Calls come from the whole dose curve; as a rule, active = well fitted inhibition curve with a large enough effect; inconclusive = small, poorly fitted or top-dose-only effect; inactive = flat fitted curve, though single readings scatter.

Columns and labels:
[1] = test system: CRL-7250; test: Cytotoxic Profiling of Annotated Libraries Using Quantitative High-Throughput Screening (AID 1296008); conditions: Five cell lines viability, CellTiter-Glo ATP luminescence, 48-72 h; max response: hits give low values
Summary of the method: (§1)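 Cells exposed to compounds for 48 or 72 hr at 37 degrees Celsius. Viability read as ATP-coupled luminescence with CellTiter-Glo after 10 min at room temperature.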

[2] = test system: HEK293; test: as above; conditions: Five cell lines viability, CellTiter-Glo ATP luminescence, 48-72 h; max response: hits give low values
Summary of the method: as §1

[3] = test system: HaCat; test: as above; conditions: Five cell lines viability, CellTiter-Glo ATP luminescence, 48-72 h; max response: hits give low values
Summary of the method: as §1

[4] = test system: KB-3-1; test: as above; conditions: Five cell lines viability, CellTiter-Glo ATP luminescence, 48-72 h; max response: hits give low values
Summary of the method: as §1

[5] = test system: NIH3T3; test: as above; conditions: Five cell lines viability, CellTiter-Glo ATP luminescence, 48-72 h; max response: hits give low values
Summary of the method: as §1

[6] = test system: HACAT; test: qHTS assay to identify novel small-molecules to repurpose for Merkel cell carcinoma treatment (AID 1296009); conditions: MCC and control cell lines, CellTiter-Glo viability, 72 h; at 44.8 µM (top of the series) unless noted
Summary of the method: (§2)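 CellTiter-Glo luminescence after 72 hr compound exposure at 37 degree celsius gave cell viability. Libraries NPC and MIPE were run as 8- and 11-point dose responses; RLUs normalized to DMSO (negative) and no-cell (cytotoxicity) controls.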

[7] = test system: HEK293T; test: as above; conditions: MCC and control cell lines, CellTiter-Glo viability, 72 h; at 44.8 µM (top of the series) unless noted
Summary of the method: as §2

[8] = test system: MCC-13; test: as above; conditions: MCC and control cell lines, CellTiter-Glo viability, 72 h; series mostly up to 46 µM
Summary of the method: as §2

[9] = test system: MCC-26; test: as above; conditions: MCC and control cell lines, CellTiter-Glo viability, 72 h; series mostly up to 46 µM
Summary of the method: as §2

[10] = test system: MKL-1; test: as above; conditions: MCC and control cell lines, CellTiter-Glo viability, 72 h; series mostly up to 46 µM
Summary of the method: as §2
% is set by controls: 0 for no effect and ±100 for the full control effect.
Note: nearly all actives have a fitted effect of over 60% in size.

CCN(CC)C(=O)Nc1ccc(OCC(O)CNC(C)(C)C)c(C(C)=O)c1 (centres undefined)
inactive: max response [1] -2.26% and 4.22% | max response [2] -6.49% | outcome [2] | outcome [3] | max response [4] 3.46% and 6.71% | max response [5] -5.4% and -0.794% | outcome [6] | outcome [7] | Potency [8] | Potency [9] | Potency [10]

CN(N=O)C(=O)N[C@@H]1[C@@H](O)[C@H](O)[C@@H](CO)O[C@@H]1O
inactive: outcome [1] | outcome [2] | outcome [3] | max response [4] 28.6% | outcome [5] | outcome [6] | outcome [7] | Potency [8] | Potency [9] | Potency [10]

COc1ccc(Cl)cc1C(=O)NCCc1ccc(S(=O)(=O)NC(=O)NC2CCCCC2)cc1
inactive: max response [1] -1.35% and -10.9% | max response [2] -12.8% | outcome [2] | max response [3] 2.84% and -12.6% | max response [5] -5.68% and -4.29% | outcome [7] | Potency [8] | Potency [9] | Potency [10]

C[C@]12CC[C@@H]3c4ccc(O)cc4CC[C@H]3[C@@H]1CC[C@@H]2OC(=O)CCC1CCCC1
inactive: max response [1] -19.6% | outcome [1] | max response [2] -8.4% | outcome [3] | max response [4] -5.64% and 15.4% | max response [5] 2.8% | outcome [6] | Potency [8] | Potency [9] | Potency [10]

O=C(O)[C@@H]1CSCN1
inactive: max response [1] -15.8% | outcome [2] | outcome [3] | max response [4] 0.966% | outcome [5] | outcome [6] | outcome [7] | Potency [8] | Potency [9] | Potency [10]

OCC(O)CN1CCN(c2ccccc2)CC1 (centres undefined)
inactive: max response [1] 0.497% and 1.49% | max response [2] -1.21% | outcome [2] | max response [3] -30% | max response [4] -6.94% and 8% | max response [5] -1.52% | outcome [5] | outcome [7] | Potency [8] | Potency [9] | Potency [10]

CC(C)(O)c1ccccc1CC[C@@H](SCC1(CC(=O)O)CC1)c1cccc(/C=C/c2ccc3ccc(Cl)cc3n2)c1
inactive: max response [1] -23.3% | max response [2] 4.81% | outcome [3] | max response [4] -11.2% and 6.98% | max response [5] -22.4% | outcome [5] | outcome [6] | Potency [8] | Potency [9] | Potency [10]

Cn1c(=O)c2c(ncn2CC2OCCO2)n(C)c1=O
inactive: max response [1] -4.54% and 1.94% | outcome [2] | max response [3] -3.76% | outcome [3] | max response [4] 6.93% and 8.78% | max response [5] 0.911% | outcome [5] | outcome [6] | outcome [7] | Potency [8] | Potency [9] | Potency [10]

CCOC(=O)[C@H](CCc1ccccc1)N[C@@H](C)C(=O)N1C(=O)N(C)C[C@H]1C(=O)O
inactive: max response [1] 1.6% | outcome [1] | max response [2] -1.24% | outcome [2] | max response [3] 0.859% | outcome [3] | max response [5] 4.99% | outcome [5] | outcome [6] | outcome [7] | Potency [8] | Potency [9] | Potency [10]

CN1CCOC(c2ccccc2)c2ccccc2C1 (centres undefined)
inactive: max response [1] 2.8% | outcome [1] | max response [2] -2.69% | outcome [2] | max response [3] -15.1% and -5.19% | max response [4] -9.99% and 4.82% | max response [5] 2.98% | outcome [5] | outcome [7] | Potency [8] | Potency [9] | Potency [10]

CCOc1ccc2ccccc2c1C(=O)N[C@@H]1C(=O)N2[C@@H]1SC(C)(C)[C@@H]2C(=O)O
inactive: outcome [1] | max response [2] 0.937% | outcome [2] | max response [3] 4.96% | outcome [3] | max response [4] -11.5% and -0.445% | max response [5] -3.18% and 1.59% | outcome [6] | outcome [7] | Potency [8] | Potency [9] | Potency [10]

c1ccc(CN(CC2=NCCN2)c2ccccc2)cc1
inactive: max response [1] 3.95% and 1.52% | max response [2] 0.31% and -21.2% | max response [3] 4.83% | outcome [3] | max response [5] 2.96% | outcome [5] | outcome [6] | Potency [8] | Potency [9] | Potency [10]

CC(C(O)c1ccc(O)cc1)N1CCC(Cc2ccccc2)CC1 (centres undefined)
inactive: max response [1] -1.07% | outcome [1] | max response [3] -22.6% | outcome [3] | max response [4] -5.14% | outcome [4] | max response [5] -2.06% and 3.27% | outcome [6] inactive [at 17.4 µM] | Potency [8] | Potency [9] | Potency [10]

CC(=O)CCC(=O)O
inactive: max response [1] -8.02% | outcome [2] | outcome [3] | max response [4] 2.58% | outcome [5] | outcome [6] | outcome [7] | Potency [8] | Potency [9] | Potency [10]

O=c1[nH]cnc2c1ncn2[C@@H]1O[C@H](CO)[C@@H](O)[C@H]1O
inactive: max response [1] -10.1% and -4.73% | max response [2] 3.98% | outcome [2] | outcome [3] | max response [4] 7.98% | outcome [4] | max response [5] 0.16% | outcome [5] | outcome [6] | outcome [7] | Potency [8] | Potency [9] | Potency [10]

NCCNCCNCCNCCN
inactive: max response [1] 3.13% | outcome [2] | outcome [3] | max response [4] -4.72% | max response [5] -0.231% | outcome [6] inactive [at 9.27 µM] | outcome [7] inactive [at 9.27 µM] | activity change, negative = cytotoxicity [8] 6.32% [at 9.22 µM] | activity change, negative = cytotoxicity [9] -6.59% [at 9.22 µM] | activity change, negative = cytotoxicity [10] -8% [at 9.22 µM]
